Among the data in PubChem BioAssay (NCI) are growth values, retold here.

Compounds without any hit were thinned out: in the full panel of roughly 83,000, 20% have a hit.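 Cells were grown in 96-well plates and exposed to the test compound at a single concentration for 48 hours; results are reported as percent growth, with values below 10 considered active.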 Calls of active or inactive are those of the source.

The subject of the first assay is MCF7 breast. The experiment in a line: NCI-60 one-dose screen, 48 h (100 = growth as untreated, 0 = no growth, -100 = all killed). Particulars: 10 µM unless noted.
Consider `COc1c(B(O)O)cccc1-c1nc2ccc3[nH]ncc3c2c2c1CCC2`, for which the growth is 74.4% (inactive).
In the case of `O=C1Nc2ccccc2/C1=C/C(=O)c1ccc(N2CCCC2)cc1`, the growth is 17.8% (inactive).
On the same count and under the same terms, for `COc1cc(C(=O)/C=C/c2c(-c3ccc(F)cc3)nc3sccn23)cc(OC)c1OC` the value was -8.44% (active); for `COc1ccc(C2CC(c3cc(OC)c(OC)c(OC)c3)=NN2C(C)=O)cc1OCC(=O)Nc1nc2ccc(C(F)(F)F)cc2s1` (stereo unspecified), 65% (inactive); for `CN(C)c1cc(NN=C(c2ccc(O)cc2)c2ccc(O)cc2)c([N+](=O)[O-])cc1[N+](=O)[O-]`, 27.2% (inactive).
On the same count and under the same terms, for `CC[C@@](C)(NC(=O)[C@H](C)NC(=O)CCNC(=O)C(C)(C)NC(=O)[C@H](C)NC(=O)[C@@H]1CCCN1C(=O)[C@@](C)(CC)NC(=O)[C@H](Cc1ccccc1)NC(=O)C1CCCN1C(=O)C(C)(C)NC(=O)C1CCCN1C(=O)C(C)(C)NC(C)=O)C(=O)NCCC(=O)N[C@@H](CC(C)C)C(=O)NC(C)(C)C(=O)NCCC(=O)N[C@@H](CC(C)C)C(=O)NC(C)(C)C(=O)NC(C)(C)C(=O)N[C@@H](CC(C)C)C(=O)NCCC(=O)NCO` (stereo partly specified) the value was -84.9% (active); for `CCN(CCNc1ccc(C)c2sc3cc(Cl)ccc3c(=O)c12)CC(C)O` (stereo unspecified), 36.7% (inactive); for `CC1(C)CC[C@]23CC[C@]4(C)[C@H](CC[C@@H]5[C@@]6(C)C/C(=C/c7cccnc7)C(=O)C(C)(C)[C@@H]6CC[C@]54C)[C@H]2[C@H]1OC3=O`, 21.7% [100 µM] (inactive).
For `Cc1ccc(-n2nc3n(/c2=N\C(=O)NS(=O)(=O)c2ccc(C)cc2)CCN3C2=NCCN2)cc1`, the growth is 94.6% (inactive).
The same measure, in the same setting: for `O=C1Nc2ccccc2/C1=C/C(=O)c1ccc(N2CCOCC2)cc1` the value was 79.5% (inactive).
For `Nc1ccc(NC(=O)c2ccccc2)c2c1C(=O)c1ccccc1C2=O`, the growth is 81.6% (inactive).
On the same count and under the same terms, for `CN(C)CCOc1ccc(/C(=C(/CCCl)c2ccccc2)c2ccccc2)cc1` the value was 3.24% (active); for `CC[C@@H]1NC(=O)[C@@H]2CCCCN2C(=O)[C@@H]2CCCN2C(=O)[C@@H](NC(=O)[C@H](Cc2cc(F)cc(F)c2)NC(=O)Nc2ccc(C3CC3)cc2F)[C@H](C)OC(=O)[C@@H]2C[C@@H](C)CN2C1=O`, 13.4% (inactive).

For a further assay, the system named is HCT-116 colon. The description is as above. The conditions noted are these: 10 µM unless noted.
Consider `C=C(C)[C@@H]1CC[C@]2(C(=O)OC)CC[C@]3(C)[C@H](CC[C@@H]4[C@@]5(C)CC/C(=N\OCCC(=NCCC#N)NOCCC#N)C(C)(C)[C@@H]5CC[C@]43C)[C@@H]12`, for which the growth is 4.16% [100 µM] (active).
Same read-out and setting: for `CCCCN(CC)CC(CC)Nc1cc(OC)cc2cccnc12` (stereo unspecified) the value was 105% (inactive); for `COc1ccccc1S(=O)Nc1ccccc1` (stereo unspecified), 115% (inactive).
On the same count and under the same terms, for `COc1cc(Cl)cc(-c2nn(C(=O)NS(=O)(=O)c3ccccc3)cc2-c2ccncc2)c1` the value was 93.7% (inactive); for `COc1ccc(CC(C#N)c2ccc(Cl)cc2)cc1` (stereo unspecified), 72.4% (inactive).
Still for that read-out and setting: for `COc1cc2c(c(OC)c1OC)-c1cc(I)c(O)cc1[C@@H](NC(C)=O)CC2` the value was 11.9% (inactive); for `O=C(O)CSCc1nnc2n(Cc3ccccc3)c(=O)c3c4c(sc3n12)CCCC4`, 144% (inactive); for `COc1ccc(C2NC(=O)C(C#N)c3c2sc2c(F)cccc32)cc1` (stereo unspecified), 37.5% (inactive).
Take `CCN=C1C=CC(=C(c2ccc(N(CC)CC)cc2)c2ccc(N(CC)CC)cc2)c2ccccc21`: the growth was -45.7% (active).
`CC1(C)C(=NO)C(C)(C)C1=NO`: the growth was 103% (inactive).
Regarding `Cc1cc(SC#N)ncn1`, the growth was 99.5% (inactive).
For the compound `COCc1nc2ccccc2[nH]1`, the growth was 99.9% (inactive).
Still for that read-out and setting: for `CCN1CCN(CC(=O)Nc2nc3ccc(NCc4ccc(Cl)cc4)cc3s2)CC1` the value was 12.6% (inactive); for `C=C(C)C1CCC2(C(=O)O)CCC3(C)C(CCC4C5(C)CCC(OC(=O)NCc6ccccc6)C(C)(C)C5CCC43C)C12` (stereo unspecified), 18% (inactive); for `CCc1ccc(C2=C/C(=C/c3ccccc3)C(=O)N2CCc2ccc(S(N)(=O)=O)cc2)cc1`, 103% (inactive).
The same measure, in the same setting: for `CCN(CC)c1ccc2cc(NC(=O)OCCNC(=O)CCNC(=O)[C@H](CC(C)C)NC(=O)C(C)(C)NC(=O)C(C)(C)NC(=O)[C@H](CC(C)C)NC(=O)CCNC(=O)C(C)(C)NC(=O)[C@H](CC(C)C)NC(=O)CCNC(=O)[C@@](C)(CC)NC(=O)[C@H](C)NC(=O)CCNC(=O)C(C)(C)NC(=O)[C@H](C)NC(=O)[C@@H]3CCCN3C(=O)[C@@](C)(CC)NC(=O)[C@H](Cc3ccccc3)NC(=O)C3CCCN3C(=O)C(C)(C)NC(=O)C3CCCN3C(=O)C(C)(C)NC(C)=O)c(=O)oc2c1` (stereo partly specified) the value was -91.2% (active); for `COC(=O)c1cc2c(=O)[nH]cc3c2c(n1)CCC3`, 106% (inactive).
Take `C=C(CC(=O)OC)C(C)=O`: the growth was 116% (inactive).
Same read-out and setting: for `COc1ccc2c(c1)c(-c1noc(C(=O)c3cn(C)c4ncc(Br)cc34)n1)cn2C` the value was 50.3% (inactive).
On to `CC(C)(C)OC(=O)N1C=C/C(=C\Cn2cc(-c3ccccc3)nn2)CC1`, for which the growth is 74.1% (inactive).
With `COc1cc2c(c(OC)c1OC)-c1ccc(NNC(N)=S)c(=O)cc1[C@@H](NC(C)=O)CC2`, the growth was 2.28% (active).
The same measure, in the same setting: for `CC(C)OC(=O)Nc1cc(F)ccc1F` the value was 105% (inactive); for `C=C(C)[C@@H]1CC[C@]2(C)[C@H](CC[C@@H]3[C@@H]([C@@](C)(O)CCC=C(C)C)CC[C@]32C)[C@@]1(C)CCC(=O)O`, -39.4% [100 µM] (active).
For `COc1cc(-c2cc(-c3ccc(Nc4ncnc5cc(Cl)ccc45)cc3)nc(N3CCCCC3)n2)cc(OC)c1OC`, the growth was 103% (inactive).
Same read-out and setting: for `Cc1ccc(NC(=S)/N=c2/n(-c3ccccc3)nc3n2CCN3C2=NCCN2)cc1` the value was 48.6% (inactive); for `COc1c(B(O)O)cccc1-c1nc2ccc3[nH]ncc3c2c2c1CCC2`, 47.3% (inactive).
As for `O=C1Nc2ccccc2/C1=C/C(=O)c1ccc(N2CCCC2)cc1`, the growth was 103% (inactive).
Still for that read-out and setting: for `COc1cc(C(=O)/C=C/c2c(-c3ccc(F)cc3)nc3sccn23)cc(OC)c1OC` the value was 23.3% (inactive); for `COc1ccc(C2CC(c3cc(OC)c(OC)c(OC)c3)=NN2C(C)=O)cc1OCC(=O)Nc1nc2ccc(C(F)(F)F)cc2s1` (stereo unspecified), 30.5% (inactive); for `CN(C)c1cc(NN=C(c2ccc(O)cc2)c2ccc(O)cc2)c([N+](=O)[O-])cc1[N+](=O)[O-]`, 33.2% (inactive).
Still for that read-out and setting: for `CC[C@@](C)(NC(=O)[C@H](C)NC(=O)CCNC(=O)C(C)(C)NC(=O)[C@H](C)NC(=O)[C@@H]1CCCN1C(=O)[C@@](C)(CC)NC(=O)[C@H](Cc1ccccc1)NC(=O)C1CCCN1C(=O)C(C)(C)NC(=O)C1CCCN1C(=O)C(C)(C)NC(C)=O)C(=O)NCCC(=O)N[C@@H](CC(C)C)C(=O)NC(C)(C)C(=O)NCCC(=O)N[C@@H](CC(C)C)C(=O)NC(C)(C)C(=O)NC(C)(C)C(=O)N[C@@H](CC(C)C)C(=O)NCCC(=O)NCO` (stereo partly specified) the value was -94.6% (active); for `CCN(CCNc1ccc(C)c2sc3cc(Cl)ccc3c(=O)c12)CC(C)O` (stereo unspecified), 9.99% (active).
On the same count and under the same terms, for `CC1(C)CC[C@]23CC[C@]4(C)[C@H](CC[C@@H]5[C@@]6(C)C/C(=C/c7cccnc7)C(=O)C(C)(C)[C@@H]6CC[C@]54C)[C@H]2[C@H]1OC3=O` the value was 15.6% [100 µM] (inactive); for `Cc1ccc(-n2nc3n(/c2=N\C(=O)NS(=O)(=O)c2ccc(C)cc2)CCN3C2=NCCN2)cc1`, 87.3% (inactive); for `O=C1Nc2ccccc2/C1=C/C(=O)c1ccc(N2CCOCC2)cc1`, 92.2% (inactive).
Consider `Nc1ccc(NC(=O)c2ccccc2)c2c1C(=O)c1ccccc1C2=O`, for which the growth is 101% (inactive).
On the same count and under the same terms, for `CN(C)CCOc1ccc(/C(=C(/CCCl)c2ccccc2)c2ccccc2)cc1` the value was 6.56% (active); for `CC[C@@H]1NC(=O)[C@@H]2CCCCN2C(=O)[C@@H]2CCCN2C(=O)[C@@H](NC(=O)[C@H](Cc2cc(F)cc(F)c2)NC(=O)Nc2ccc(C3CC3)cc2F)[C@H](C)OC(=O)[C@@H]2C[C@@H](C)CN2C1=O`, 4.17% (active).
